# From PubChem BioAssay
# FUS suppressor – suppressors of FUS proteinopathy in yeast. AID 1347120. S. cerevisiae FUS-expressing, growth rescue, OD600, 24 h. 390,000 tested, 0.24% active. Potency, µM (series often up to 76.6 µM), actives largely listed as activators; note: nearly all actives have a fitted effect of over 55% in size
#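 Yeast expressing FUS under galactose induction, OD 0.005 in 2% galactose medium; compounds in a dilution series, 24 h at 30C. Growth rescue by absorbance at 600 nm; CP55940 positive control, DMSO negative.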
# aSyn rescue – alpha-synuclein toxicity inhibition in yeast. Yeast expressing alpha-synuclein, growth rescue, BacTiter-Glo, 24 h. Potency, µM (highest dose often 46.1 µM), usual class: activators. 370,000 tested, 0.14% active; note: nearly all actives have a fitted effect of over 65% in size
#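 Galactose-induced alpha-syn yeast (OD600=0.02, raffinose-pregrown) + pinned cpd, 24 hr, 30 deg C; growth by BacTiter-Glo luminescence. Growth restoration scores as activation.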
# pAkt inh – Akt phosphorylation inhibition. Neuro2A IGF-stimulated pAkt S473 HTRF, 20 min; hits give low values. activity change, % for hits at 50 µM. 360,000 tested, 0.32% active; in the data active = activity change below about -80%; inconclusive = mostly about -51% to -80%
#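 Single-point screen (50 µM final compound) in Neuro2A cells stimulated 20 min with 6 nM IGF at 37 deg C. After lysis, Ser473-phosphorylated Akt read by HTRF (ex 330 nm, em 615/665 nm) as the 665/615 ratio.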
# TDP43 rescue – rescues yeast growth from TDP-43 toxicity; TDP-43 expressing yeast growth rescue, BacTiter-Glo, 24 h; Potency, µM (series often up to 46.1 µM), hits mostly activators; 410,000 tested, 1.8% active; note: nearly all actives have a fitted effect of over 50% in size
#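 Growth rescue of TDP-43-toxic yeast measured as ATP luminescence (BacTiter-Glo). Cells grown to mid-log in raffinose, induced in galactose at OD600=0.02, exposed to compound 24 hr at 30 deg C.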
# Abeta yeast res – A-beta toxicity reversal in yeast; yeast expressing A-beta42, growth rescue, OD600, 48 h; response scale: 0% DMSO, 100% iron-clioquinol control; Potency, µM (highest dose often 46.1 µM), actives largely listed as activators; 410,000 tested, 0.063% active; AID 1347071; note: nearly all actives have a fitted effect of over 55% in size
#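 Growth rescue measured by 600 nm absorbance after 48 h yeast culture at 30 C with compound. Values normalized between DMSO and an equimolar ferric chloride plus clioquinol control.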
# Numbers stand for hits; . = inactive; ? = inconclusive; / = not tested or not shown; ! = not confirmed by another sample; [ ] = dose if it differs, or a comment. Only some compounds are listed: those with a hit (about 2.3% of all), similar ones and a draw of the others. Unless noted, calls come from the whole dose curve; as a rule, active = well fitted curve in the direction sought with a large enough effect; inconclusive = small, poorly fitted or top-dose-only effect, or another doubt; inactive = no such curve, though single readings can be large; an effect the other way counts as inactive or inconclusive.
SMILES,FUS suppressor,aSyn rescue,pAkt inh,TDP43 rescue,Abeta yeast res
Cc1sc2ncnc(NCc3cccs3)c2c1C,.,.,.,17.8µM,.
COc1ccc(C(=O)/C=C/c2ccc3c(c2)OCCO3)cc1,.,.,.,20µM,.
Cc1cc(OCC(=O)N(Cc2ccc(N(C)C)cc2)Cc2ccco2)cc(C)c1Cl,.,/,/,?,.
COC(=O)c1c(-c2ccc(Br)cc2)noc1N,.,.,.,20µM,.
Clc1ccc(OCCSc2ncccn2)c2ccccc12,.,/,/,?,.
CCn1c(SCC(=O)Nc2nc3ccccc3s2)nnc1-c1ccc(Br)cc1,.,.,-89.3%,.,.
O=C(NCCc1csc(-c2cccnc2)n1)c1ccc(F)c(F)c1,.,.,/,?,.
O=C(Nc1ccc(Cl)cn1)C1CCCN(c2ncnc3c2nc2n3CCCCC2)C1 (centres undefined),.,.,.,?,.
CCN(c1ccc(OC)cc1)S(=O)(=O)c1ccc2[nH]c3c(c2c1)CCCCC3,.,.,/,.,.
CC(=O)Nc1ccc(C(=O)CSc2nnc3cc(C)c4ccccc4n23)cc1,.,/,/,.,.
O=C(COC(=O)CSc1ccc([N+](=O)[O-])cc1)NCC1CCCO1 (centres undefined),.,.,.,.,.
CCc1ccc(-c2c(C)sc(NC(C)=O)c2C(N)=O)cc1,.,.,.,15.8µM,.
COc1ccccc1CNC(=O)C(=O)NCC(c1cccs1)S(=O)(=O)c1ccccc1 (centres undefined),.,/,/,.,.
N/C(=N\OC(=O)/C=C/c1ccccc1)c1ccccc1,.,.,.,17.8µM,.
COc1cccc(-c2csc(N3CCN(C(=O)Nc4ccc(F)cc4)CC3)n2)c1,12.6µM,.,.,17.8µM,.
O=C(NCc1ccc(F)cc1)c1ccc(NC(=O)C2CCCO2)cc1 (centres undefined),.,.,.,.,.
CC1CC(C)CN(C(=O)c2cc3cc(Br)cc(Br)c3o2)C1 (centres undefined),.,.,.,31.6µM,.
CCCNC(=O)c1nnsc1S(=O)c1ccc(Cl)cc1 (centres undefined),.,.,.,?,.
Cc1ccc(S(=O)(=O)Nc2ccc3c(c2)C(=O)N([C@H](C)CO)C[C@H](C)[C@@H](CN(C)C(=O)NC2CCCCC2)OCCCC[C@@H](C)O3)cc1,16µM,.,.,.,.
CCc1cc(=O)oc2cc(C)c(CN3CCCC(C)C3)c(O)c12 (centres undefined),7.08µM,.,.,.,.
Cc1csc(NC(=O)c2ccc(COc3cccc(Cl)c3)o2)n1,.,/,/,/,/
O=C(OCc1nc2ccsc2c(=O)[nH]1)c1ccc(Cl)s1,.,.,.,18µM,.
Cc1ccc2onc(CC(=O)Nc3cc(F)ccc3F)c2c1,.,/,/,10µM,.
CCOc1ccc(CNC(=O)C2CCN(c3nc4ccccc4nc3C(F)(F)F)CC2)cc1OC,.,/,/,.,.
O=C(/C(=C/c1ccc(Cl)cc1)c1nc2ccccc2[nH]1)c1cccs1,.,.,.,3.2µM,.
SMILES,FUS suppressor,aSyn rescue,pAkt inh,TDP43 rescue,Abeta yeast res
CCc1nn2c(=O)cc(COC(=O)c3ccccc3NC(=O)C3CCCCC3)nc2s1,.,/,/,.,.
O=C(Nc1ccccc1)c1cc(C2CCCN(C(=O)CCc3ccccc3)C2)on1 (centres undefined),.,.,.,18µM,.
COc1nn(CC(=O)N2N=C(C)CC2(O)C(F)F)cc1[N+](=O)[O-] (centres undefined),.,.,-90%,.,.
COC(=O)[C@]12C[C@H](CC(=O)N3CCN(C(=O)c4ccco4)CC3)C(=O)N(Cc3ccc(Cl)cc3Cl)C1=C[C@H](C(C)(C)C)O[C@@H]2C,11.2µM,/,/,/,/
COc1cccc(CNC(=O)c2cc(C3CC3)nc3c2cnn3C(C)C)c1,?,.[1.84 µM],.,18µM,.
Cc1ccc(Nc2c3c(nc4nc(-c5cccs5)nn24)CCCC3)cc1F,.,/,/,.,.
Cc1csc(SCC(=O)Nc2nc(-c3ccccc3)cs2)n1,.,.,.,14.1µM,.
Cc1ccc(CNC(=O)CCc2nnc3n(C)c(=O)c4sccc4n23)cc1,.,/,/,.,.
CCOc1ccc(NC(=O)c2ccc3nc(Cc4ccccc4)oc3c2)cc1,.,/,/,.,.
O=C(N/N=C/c1ccc(Cl)cc1)Nc1ccccc1,.,.,.,2.8µM,.
O=C(COc1ccc(F)cc1)OCc1cc(=O)n2nc(C3CC3)sc2n1,.,/,/,.,.
CCOC(=O)CSc1nnc(-c2cccs2)n1-c1ccccc1,.,.,.,.,.
O=C(O/N=C(/c1ccccc1)c1ccncc1)c1cccc(F)c1,.,.,.,14µM,.
COc1cccc(C(O)c2nc(-c3ccc(Cl)cc3)cs2)c1 (centres undefined),.,.,.,12.6µM,?
Cc1nn(-c2ccccc2)c2c1N(CCCC(=O)NCc1ccccc1)C(=O)CS2,.,/,/,?,.
O=C(Nc1cccnc1Cl)C1CCCN(c2ncnc3c2nc2n3CCCCC2)C1 (centres undefined),.,.,.,.,.
FC(F)(F)Oc1ccc2c(c1)NC(c1ccncc1)=NC(c1cccs1)=N2,.,/,/,.,.
CCOc1ccc(OCC)c(NC(=O)CN(C)S(=O)(=O)c2ccc3[nH]c(=O)oc3c2)c1,.,/,/,.,.
COc1ccc2nc(-c3ccccc3)cc(C(=O)OCC(=O)N3CC(C)OC(C)C3)c2c1 (centres undefined),?,.,.,22µM,.
COc1ccc(Cl)cc1NC(=O)C1CCCN(c2ncnc3c2nc2n3CCCCC2)C1 (centres undefined),.,.,.,14µM,.
Fc1ccc2[nH]c3c(Cl)ncnc3c2c1,.,.,.,?,.
O=C(/C=C/c1ccc2c(c1)OCO2)c1ccco1,/,.,.,15.8µM,.
O=C(Nc1ccc(N2CCOCC2)cc1)C1CCN(C(=O)OCc2ccccc2)CC1,.,.,.,.,.
N/C(Cc1ccc([N+](=O)[O-])cc1)=N\OC(=O)c1ccc2ccccc2c1,.,.,.,11µM,.
O=C(N/N=C\c1ccc([N+](=O)[O-])s1)C1COc2ccccc2O1 (centres undefined),.,.,.,3.55µM,.
SMILES,FUS suppressor,aSyn rescue,pAkt inh,TDP43 rescue,Abeta yeast res
CCOC(=O)c1ccc(NC(=O)CSc2nc3ncc(Br)c(C)c3[nH]2)cc1,.,/,/,.[9.22 µM],.
CN(C)c1ccc(C(O)c2cc3ccccc3s2)cc1 (centres undefined),.,14.1µM,.,.,?
O=C(COC(=O)c1cc(-c2ccc(F)cc2)nc2ccccc12)NCC1CCCO1 (centres undefined),.,.,.,14.1µM,.
COc1ccc(CN(Cc2ccccc2)C(=O)c2ccco2)cc1COc1ccc(NC(C)=O)cc1,/,.,/,/,/
CCOCC(=O)Nc1cc(C(F)(F)F)ccc1Oc1cccc(Br)c1,.,.,.,?,?
CC(C)=CC(=O)O[C@@H]1Cc2cc3ccc(=O)oc3cc2OC1(C)C,.,.,.,14.1µM,.
